We go through 5 compounds from PubChem BioAssay AID2284339 (EPA ToxCast).

Values joined by “and” are separate entries in the source; they are usually repeats but may differ in a detail not shown here. Identical values can stand only once. Active and inactive are the calls of the source. The calls were made as follows: active = hit-call score of the fitted dose curve at least 0.9, where 1 is the maximum; inactive = score below 0.9.

The term AC50 denotes the midpoint of the concentration-response curve, whichever way the signal moves.

The assay relates to NCBI gene 100038242. The assay can be described thus: CCTE_GLTED_xDIO3: CCTE's Xenopus Iodothyronine Deiodinase Type 3 (xDIO3) Inhibition Assay, Great Lakes Toxicology and Ecology Division (GLTED) Lab. As for the experimental part:
CCTE_GLTED_xDIO3 is a cell-free, single-readout assay designed to test the inhibitory activity of chemicals toward Xenopus (frog) iodothyronine Deiodinase Type 3 (DIO3) enzyme. Enzyme is incubated in presence of test chemical for 3 hours during which uninhibited enzyme liberates free iodide from substrate. Free iodide is measured in a second step using the Sandell-Kolthoff method.CCTE_GLTED_xDIO3 is the assay component measured from the CCTE_GLTED_xDIO assay. It is designed to make measurements of enzyme activity, a form of enzyme reporter, as detected with absorbance signals by spectrophotometry.Data from the assay component CCTE_GLTED_xDIO3 was analyzed at the assay endpoint CCTE_GLTED_xDIO3 in the positive analysis fitting direction relative to DMSO as the negative control and baseline of activity. Using a type of enzyme reporter, loss-of-signal activity can be used to understand deiodinase Type 3 activity. To generalize the intended target to other relatable targets, this assay endpoint is annotated to the 'deiodinase' intended target family, where the subfamily is 'deiodinase Type 3'.
[…]
As for `C=CC(=O)OCC(F)(F)C(F)F`, the AC50 is 19.8 µM (active).

For `O=S(=O)(O)C(F)(F)C(F)(F)C(F)(F)C(F)(F)C(F)(F)C(F)(F)C(F)(F)C(F)(F)F`, the AC50 was 142 µM (active) and 160 µM (active). For `COC(=O)C(F)(F)C(F)(F)OC(F)(C(F)(F)F)C(F)(F)OC(F)=C(F)F` (stereo not given) the value was 7.65 µM (active). The figure for `O=C(O)C(F)(F)C(F)(F)C(F)(F)C(F)(F)C(F)(F)C(F)(F)C(F)(F)C(F)(F)C(F)(F)F` is 147 µM (active); for `O=C(O)C(F)(F)C(F)(F)C(F)(F)C(F)(F)C(F)(F)C(F)(F)C(F)(F)C(F)(F)C(F)(F)C(F)(F)F` it is 27.7 µM (active).
